± gives the standard deviation of the averaged measurements.
How the values were obtained:
[1] = system: CLZ3 (HCA2 human fibroblast dual HR-NHEJ reporter); assay: NHEJ repair efficiency (GFP+ cells) relative to control (log10 fold); higher = more non-homologous end joining; settings: 5 µM; doxycycline 0.5 ug/mL
[2] = system: CLZ3 (HCA2 human fibroblast dual HR-NHEJ reporter); assay: HR repair efficiency (tdTomato+ cells) relative to control (log10 fold); higher = more homologous recombination; settings: 5 µM; doxycycline 0.5 ug/mL
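Wherever HR repair efficiency (tdTomato+ cells) relative to control is given: compound given one day before doxycycline, which switches on I-SceI endonuclease expression to create double-strand breaks within the integrated reporter.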
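Wherever NHEJ repair efficiency (GFP+ cells) relative to control is given: compound given one day ahead of doxycycline, which switches on I-SceI endonuclease to cut the chromosomally integrated reporter and create DSBs.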

Row | SMILES | NHEJ repair efficiency (log10) [1] | HR repair efficiency (log10) [2]
1 | C=C1[C@H]2C[C@@]3([C@@H]1O)[C@@H](CC2=O)[C@]12[C@@H]4C[C@H]3[C@H]1N(CC)C[C@]4(C)CC[C@@H]2O [Songorine] | -0.0383 | 0.115
2 | O=C(/C=C/c1ccccc1)OC[C@H]1O[C@@H](O[C@@H]2OC=C[C@H]3[C@H](O)[C@@H]4O[C@]4(CO)[C@@H]23)[C@H](O)[C@@H](O)[C@@H]1O [Picroside I] | -0.0564 | -0.0261
3 | O=c1ccc2ccc3occc3c2o1 [Isopsoralen] | -0.0427 | -0.0598
4 | CC(C)c1ccc2c(c1O)CC[C@H]1C3=C(CC[C@]21C)C(=O)OC3 [Triptophenolide] | -0.142 ± 0.096 | -0.108 ± 0.2
5 | CC(C)(C)[C@]1(O)CC2OC(=O)CC23C(=O)OC2OC(=O)[C@H](O)C231 (stereo partly specified) [Bilobalide] | 0.0452 | 0.0541
6 | COc1cc2occc2c2oc(=O)ccc12 [Isobergapten] | -0.0955 | -0.063
7 | C[C@H]1CC[C@@H]2N(C1)C[C@H]1[C@@H]3C[C@H]4[C@@H](C[C@H](O)[C@H]5C[C@@H](O)CC[C@@]54C)[C@@H]3CC[C@@H]1[C@]2(C)O [Peimine] | -0.07 | -0.0412
8 | CCN1C[C@]2(COC)CC[C@H](OC)[C@]34C1[C@H]([C@H](OC)[C@H]23)[C@@]1(O)C[C@H](OC)[C@H]2C[C@@H]4[C@@H]1[C@H]2O [Chasmanine] | 0.0232 | -0.00256
9 | CC(C)=CCC[C@](C)(O)[C@H]1CC[C@]2(C)[C@@H]1[C@H](O)C[C@@H]1[C@@]3(C)CC[C@H](O)C(C)(C)[C@@H]3[C@@H](O[C@@H]3O[C@H](CO)[C@@H](O)[C@H](O)[C@H]3O)C[C@]12C [Ginsenoside Rh1] | -0.0663 | 0.25
10 | C[C@@H]1CCC=C2C(=O)C[C@H]3OOC(C)(C)[C@H]3[C@]21C [Nardosinone] | -0.0297 | -0.0118
11 | c1cc2c(cc1[C@H]1OC[C@H]3[C@@H]1CO[C@H]3c1ccc3c(c1)OCO3)OCO2 [Asarinin] | -0.271 | -0.223
12 | CCN1C[C@]2(COC)CC[C@H](OC)[C@]34C1[C@H]([C@H](OC)[C@H]23)[C@@]1(OC(C)=O)C[C@H](OC)[C@@]2(O)C[C@@H]4[C@@H]1[C@H]2OC(=O)c1ccc(OC)cc1 [Crassicauline A] | 0.00451 | 0.0792
13 | N#C[C@H](O[C@@H]1O[C@H](CO[C@@H]2O[C@H](CO)[C@@H](O)[C@H](O)[C@H]2O)[C@@H](O)[C@H](O)[C@H]1O)c1ccccc1 [Amygdalin] | -0.0091 | 0.107

Reference: the supplement of paper PMC7380943
